Test results reported in ChEMBL document CHEMBL1961873, “Compounds: GSK PKIS; Assays: Nanosyn kinase panel” (2012).

Assays:
[1] = target: Tyrosine-protein kinase Fyn (Homo sapiens) (UniProt P06241); conditions: at 1 µM
[2] = target: Tyrosine-protein kinase HCK (Homo sapiens) (UniProt P08631); conditions: at 0.1 µM
[3] = target: Tyrosine-protein kinase HCK (Homo sapiens) (UniProt P08631); conditions: at 1 µM
[4] = target: Insulin-like growth factor 1 receptor (Homo sapiens) (UniProt P08069); conditions: at 0.1 µM
[5] = target: Insulin-like growth factor 1 receptor (Homo sapiens) (UniProt P08069); conditions: at 1 µM
[6] = target: Insulin receptor (Homo sapiens) (UniProt P06213); conditions: at 0.1 µM
[7] = target: Insulin receptor (Homo sapiens) (UniProt P06213); conditions: at 1 µM
[8] = target: Insulin receptor-related protein (Homo sapiens) (UniProt P14616); conditions: at 0.1 µM
[9] = target: Insulin receptor-related protein (Homo sapiens) (UniProt P14616); conditions: at 1 µM
[10] = target: T1, Tyrosine-protein kinase ITK/TSK (Homo sapiens) (UniProt Q08881); conditions: at 0.1 µM
T1 sequence (whole entry): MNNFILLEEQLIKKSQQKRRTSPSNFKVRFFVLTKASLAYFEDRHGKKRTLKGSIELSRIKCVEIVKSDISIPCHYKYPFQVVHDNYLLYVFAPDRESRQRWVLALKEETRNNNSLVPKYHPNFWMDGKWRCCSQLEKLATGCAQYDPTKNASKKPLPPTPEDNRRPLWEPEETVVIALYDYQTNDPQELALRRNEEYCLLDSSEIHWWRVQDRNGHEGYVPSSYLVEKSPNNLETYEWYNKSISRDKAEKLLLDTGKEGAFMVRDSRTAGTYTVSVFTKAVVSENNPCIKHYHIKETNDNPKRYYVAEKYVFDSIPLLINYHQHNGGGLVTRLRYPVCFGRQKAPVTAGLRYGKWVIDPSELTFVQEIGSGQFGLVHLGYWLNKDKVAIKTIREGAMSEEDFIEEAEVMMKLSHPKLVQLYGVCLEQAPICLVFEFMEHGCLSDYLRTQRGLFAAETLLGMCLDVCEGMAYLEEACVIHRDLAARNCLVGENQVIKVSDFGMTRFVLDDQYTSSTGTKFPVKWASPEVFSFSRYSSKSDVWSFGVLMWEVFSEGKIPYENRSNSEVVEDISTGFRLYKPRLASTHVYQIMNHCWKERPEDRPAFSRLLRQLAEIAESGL

[11] = target: T1, Tyrosine-protein kinase ITK/TSK (Homo sapiens); conditions: at 1 µM
[12] = target: Tyrosine-protein kinase JAK1 (Homo sapiens) (UniProt P23458); conditions: at 0.1 µM
[13] = target: Tyrosine-protein kinase JAK1 (Homo sapiens) (UniProt P23458); conditions: at 1 µM
[14] = target: Tyrosine-protein kinase JAK2 (Homo sapiens) (UniProt O60674); conditions: at 0.1 µM
[15] = target: Tyrosine-protein kinase JAK2 (Homo sapiens) (UniProt O60674); conditions: at 1 µM
[16] = target: T2, Tyrosine-protein kinase JAK3 (Homo sapiens) (UniProt P52333); conditions: at 0.1 µM
T2 sequence (whole entry): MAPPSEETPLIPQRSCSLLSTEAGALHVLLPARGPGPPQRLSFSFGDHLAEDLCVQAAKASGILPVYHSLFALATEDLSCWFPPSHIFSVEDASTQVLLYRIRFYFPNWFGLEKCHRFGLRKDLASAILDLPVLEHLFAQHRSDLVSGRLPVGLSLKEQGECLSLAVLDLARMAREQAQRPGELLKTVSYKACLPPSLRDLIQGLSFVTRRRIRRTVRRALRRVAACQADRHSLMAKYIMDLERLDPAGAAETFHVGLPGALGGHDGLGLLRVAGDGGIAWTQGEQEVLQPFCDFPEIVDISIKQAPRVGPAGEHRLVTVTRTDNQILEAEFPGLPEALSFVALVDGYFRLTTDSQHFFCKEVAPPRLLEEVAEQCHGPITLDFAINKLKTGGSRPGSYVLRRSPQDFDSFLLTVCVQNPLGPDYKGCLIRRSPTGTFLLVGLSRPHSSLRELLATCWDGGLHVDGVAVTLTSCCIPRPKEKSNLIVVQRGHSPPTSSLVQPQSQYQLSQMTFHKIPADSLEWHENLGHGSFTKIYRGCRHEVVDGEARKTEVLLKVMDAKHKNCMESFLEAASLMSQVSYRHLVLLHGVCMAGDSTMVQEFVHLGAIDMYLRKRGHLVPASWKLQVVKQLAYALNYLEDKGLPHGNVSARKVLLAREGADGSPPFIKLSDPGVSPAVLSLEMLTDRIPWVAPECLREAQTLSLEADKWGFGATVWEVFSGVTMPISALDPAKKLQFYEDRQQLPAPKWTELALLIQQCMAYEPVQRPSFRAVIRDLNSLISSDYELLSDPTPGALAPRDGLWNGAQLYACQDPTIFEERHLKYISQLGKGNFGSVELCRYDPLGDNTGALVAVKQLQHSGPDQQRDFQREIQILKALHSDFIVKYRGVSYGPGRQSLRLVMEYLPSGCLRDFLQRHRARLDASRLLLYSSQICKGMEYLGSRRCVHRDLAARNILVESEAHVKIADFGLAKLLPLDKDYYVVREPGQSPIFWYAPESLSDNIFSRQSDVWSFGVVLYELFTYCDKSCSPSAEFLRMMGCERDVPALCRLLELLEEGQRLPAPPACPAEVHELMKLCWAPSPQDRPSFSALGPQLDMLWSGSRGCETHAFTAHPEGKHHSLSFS

[17] = target: T2, Tyrosine-protein kinase JAK3 (Homo sapiens); conditions: at 1 µM
[18] = target: Vascular endothelial growth factor receptor 2 (Homo sapiens) (UniProt P35968); conditions: at 0.1 µM
[19] = target: Vascular endothelial growth factor receptor 2 (Homo sapiens) (UniProt P35968); conditions: at 1 µM
[20] = target: Mast/stem cell growth factor receptor Kit (Homo sapiens) (UniProt P10721); conditions: at 0.1 µM;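 note: values are mean inhibition of KIT, from the GSK PKIS dataset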
Sequence of Mast/stem cell growth factor receptor Kit (Homo sapiens) (P10721 whole entry): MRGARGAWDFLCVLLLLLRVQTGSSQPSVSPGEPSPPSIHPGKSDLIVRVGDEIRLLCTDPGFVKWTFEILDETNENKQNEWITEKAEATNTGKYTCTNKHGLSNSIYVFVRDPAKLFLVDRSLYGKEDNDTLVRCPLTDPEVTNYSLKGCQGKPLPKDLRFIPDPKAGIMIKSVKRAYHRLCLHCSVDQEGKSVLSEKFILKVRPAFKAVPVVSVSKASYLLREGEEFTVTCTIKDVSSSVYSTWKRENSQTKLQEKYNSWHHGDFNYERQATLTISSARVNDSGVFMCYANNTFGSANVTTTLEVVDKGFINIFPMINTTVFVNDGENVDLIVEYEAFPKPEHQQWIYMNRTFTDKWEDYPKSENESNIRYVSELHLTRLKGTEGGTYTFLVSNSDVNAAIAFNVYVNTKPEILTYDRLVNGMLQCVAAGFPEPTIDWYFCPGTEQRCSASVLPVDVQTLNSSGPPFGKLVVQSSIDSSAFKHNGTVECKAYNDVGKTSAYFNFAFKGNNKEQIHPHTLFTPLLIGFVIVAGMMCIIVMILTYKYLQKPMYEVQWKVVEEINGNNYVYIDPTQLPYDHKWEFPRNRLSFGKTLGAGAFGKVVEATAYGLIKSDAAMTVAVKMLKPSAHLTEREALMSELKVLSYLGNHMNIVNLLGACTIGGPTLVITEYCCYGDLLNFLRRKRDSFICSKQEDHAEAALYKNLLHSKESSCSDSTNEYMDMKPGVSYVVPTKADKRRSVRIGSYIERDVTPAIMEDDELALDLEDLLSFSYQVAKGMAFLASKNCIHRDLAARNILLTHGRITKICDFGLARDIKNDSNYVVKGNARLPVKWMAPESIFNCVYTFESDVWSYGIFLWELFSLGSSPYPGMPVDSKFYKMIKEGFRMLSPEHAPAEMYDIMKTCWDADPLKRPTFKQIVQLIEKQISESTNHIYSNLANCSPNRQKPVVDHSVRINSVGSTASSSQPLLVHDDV

Sequence of Insulin-like growth factor 1 receptor (Homo sapiens) (P08069 31-736 limits assumed): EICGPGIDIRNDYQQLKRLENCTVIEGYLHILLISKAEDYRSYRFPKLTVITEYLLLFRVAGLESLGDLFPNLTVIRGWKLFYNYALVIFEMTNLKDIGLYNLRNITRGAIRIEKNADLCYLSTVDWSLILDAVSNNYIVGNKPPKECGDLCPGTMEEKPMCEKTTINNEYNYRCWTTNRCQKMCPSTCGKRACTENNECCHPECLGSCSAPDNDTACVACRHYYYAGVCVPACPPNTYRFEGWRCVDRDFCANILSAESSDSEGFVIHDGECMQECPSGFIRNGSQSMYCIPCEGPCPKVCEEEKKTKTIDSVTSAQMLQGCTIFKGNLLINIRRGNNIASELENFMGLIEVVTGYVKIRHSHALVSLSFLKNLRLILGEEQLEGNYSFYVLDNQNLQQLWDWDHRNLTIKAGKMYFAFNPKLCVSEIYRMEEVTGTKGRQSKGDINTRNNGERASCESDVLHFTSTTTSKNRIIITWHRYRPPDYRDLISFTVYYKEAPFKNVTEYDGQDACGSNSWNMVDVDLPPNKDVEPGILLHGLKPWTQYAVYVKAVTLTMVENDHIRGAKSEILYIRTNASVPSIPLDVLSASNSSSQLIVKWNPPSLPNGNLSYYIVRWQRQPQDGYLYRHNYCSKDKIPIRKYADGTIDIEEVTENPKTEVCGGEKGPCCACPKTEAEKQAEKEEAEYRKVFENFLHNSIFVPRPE
Sequence of Insulin-like growth factor 1 receptor (Homo sapiens) (P08069 741-1367 limits assumed): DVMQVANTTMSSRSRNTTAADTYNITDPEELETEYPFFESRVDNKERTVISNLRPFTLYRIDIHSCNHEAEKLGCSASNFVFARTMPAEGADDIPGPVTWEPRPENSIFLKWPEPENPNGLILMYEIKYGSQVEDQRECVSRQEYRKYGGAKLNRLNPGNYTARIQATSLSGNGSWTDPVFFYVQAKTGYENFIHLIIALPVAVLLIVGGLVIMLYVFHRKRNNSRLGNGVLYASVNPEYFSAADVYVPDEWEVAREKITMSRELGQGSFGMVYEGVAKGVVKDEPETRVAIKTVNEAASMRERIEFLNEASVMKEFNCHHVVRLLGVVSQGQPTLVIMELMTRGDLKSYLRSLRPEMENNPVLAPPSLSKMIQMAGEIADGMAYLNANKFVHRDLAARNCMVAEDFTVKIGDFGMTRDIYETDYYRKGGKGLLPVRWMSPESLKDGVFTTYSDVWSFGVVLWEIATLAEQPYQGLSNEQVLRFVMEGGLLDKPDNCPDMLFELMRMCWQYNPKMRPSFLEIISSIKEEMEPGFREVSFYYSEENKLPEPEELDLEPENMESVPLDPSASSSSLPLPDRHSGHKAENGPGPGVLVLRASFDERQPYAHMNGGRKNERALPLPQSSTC
Sequence of Tyrosine-protein kinase JAK2 (Homo sapiens) (O60674 whole entry): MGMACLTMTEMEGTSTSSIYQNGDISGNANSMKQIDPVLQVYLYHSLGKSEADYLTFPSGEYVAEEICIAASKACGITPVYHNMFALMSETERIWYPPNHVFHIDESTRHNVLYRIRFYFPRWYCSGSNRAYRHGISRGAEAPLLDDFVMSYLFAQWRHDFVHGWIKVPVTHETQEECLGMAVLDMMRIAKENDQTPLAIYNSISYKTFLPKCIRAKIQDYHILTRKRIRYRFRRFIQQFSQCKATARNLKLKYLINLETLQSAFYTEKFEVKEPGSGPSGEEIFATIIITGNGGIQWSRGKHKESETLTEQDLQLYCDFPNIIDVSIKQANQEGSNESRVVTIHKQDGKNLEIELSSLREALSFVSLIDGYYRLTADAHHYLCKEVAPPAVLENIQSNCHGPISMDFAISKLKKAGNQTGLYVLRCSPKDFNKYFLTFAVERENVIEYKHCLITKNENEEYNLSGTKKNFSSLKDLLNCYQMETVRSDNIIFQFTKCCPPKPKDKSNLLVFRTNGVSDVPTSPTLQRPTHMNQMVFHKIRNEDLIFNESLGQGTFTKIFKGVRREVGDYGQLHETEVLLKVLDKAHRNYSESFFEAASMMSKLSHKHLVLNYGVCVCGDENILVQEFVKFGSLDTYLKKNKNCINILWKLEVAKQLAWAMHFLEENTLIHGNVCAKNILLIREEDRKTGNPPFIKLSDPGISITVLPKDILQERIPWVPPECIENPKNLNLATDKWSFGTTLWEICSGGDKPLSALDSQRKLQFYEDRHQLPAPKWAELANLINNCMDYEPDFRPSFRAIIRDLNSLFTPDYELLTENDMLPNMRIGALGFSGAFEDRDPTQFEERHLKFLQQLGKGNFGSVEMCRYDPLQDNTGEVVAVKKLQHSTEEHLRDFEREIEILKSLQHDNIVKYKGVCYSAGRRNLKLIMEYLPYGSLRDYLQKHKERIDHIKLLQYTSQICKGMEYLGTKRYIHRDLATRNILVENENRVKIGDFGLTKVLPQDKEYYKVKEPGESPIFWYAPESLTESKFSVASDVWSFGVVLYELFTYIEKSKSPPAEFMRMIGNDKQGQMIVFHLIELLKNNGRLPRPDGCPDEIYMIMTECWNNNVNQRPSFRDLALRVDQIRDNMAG
Sequence of Insulin receptor (Homo sapiens) (P06213 28-758 limits assumed): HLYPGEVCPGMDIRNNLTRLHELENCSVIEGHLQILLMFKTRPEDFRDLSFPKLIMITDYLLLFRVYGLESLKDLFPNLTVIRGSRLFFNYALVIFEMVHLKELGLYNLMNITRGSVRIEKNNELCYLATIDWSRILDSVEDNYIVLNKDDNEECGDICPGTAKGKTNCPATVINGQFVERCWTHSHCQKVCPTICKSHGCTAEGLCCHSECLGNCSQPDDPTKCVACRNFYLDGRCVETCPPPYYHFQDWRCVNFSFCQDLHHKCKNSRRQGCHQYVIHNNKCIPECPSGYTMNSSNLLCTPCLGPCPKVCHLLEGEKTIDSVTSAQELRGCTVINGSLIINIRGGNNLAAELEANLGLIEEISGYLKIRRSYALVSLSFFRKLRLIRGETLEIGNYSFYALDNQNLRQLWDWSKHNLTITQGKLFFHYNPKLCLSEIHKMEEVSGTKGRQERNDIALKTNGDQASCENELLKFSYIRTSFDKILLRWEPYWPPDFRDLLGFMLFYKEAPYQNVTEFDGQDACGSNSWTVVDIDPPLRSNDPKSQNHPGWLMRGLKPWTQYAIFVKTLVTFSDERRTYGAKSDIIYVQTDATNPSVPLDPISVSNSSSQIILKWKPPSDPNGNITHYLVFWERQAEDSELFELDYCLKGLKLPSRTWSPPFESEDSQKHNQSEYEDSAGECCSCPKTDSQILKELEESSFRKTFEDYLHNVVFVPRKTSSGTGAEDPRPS
Sequence of Insulin receptor (Homo sapiens) (P06213 763-1382 limits assumed): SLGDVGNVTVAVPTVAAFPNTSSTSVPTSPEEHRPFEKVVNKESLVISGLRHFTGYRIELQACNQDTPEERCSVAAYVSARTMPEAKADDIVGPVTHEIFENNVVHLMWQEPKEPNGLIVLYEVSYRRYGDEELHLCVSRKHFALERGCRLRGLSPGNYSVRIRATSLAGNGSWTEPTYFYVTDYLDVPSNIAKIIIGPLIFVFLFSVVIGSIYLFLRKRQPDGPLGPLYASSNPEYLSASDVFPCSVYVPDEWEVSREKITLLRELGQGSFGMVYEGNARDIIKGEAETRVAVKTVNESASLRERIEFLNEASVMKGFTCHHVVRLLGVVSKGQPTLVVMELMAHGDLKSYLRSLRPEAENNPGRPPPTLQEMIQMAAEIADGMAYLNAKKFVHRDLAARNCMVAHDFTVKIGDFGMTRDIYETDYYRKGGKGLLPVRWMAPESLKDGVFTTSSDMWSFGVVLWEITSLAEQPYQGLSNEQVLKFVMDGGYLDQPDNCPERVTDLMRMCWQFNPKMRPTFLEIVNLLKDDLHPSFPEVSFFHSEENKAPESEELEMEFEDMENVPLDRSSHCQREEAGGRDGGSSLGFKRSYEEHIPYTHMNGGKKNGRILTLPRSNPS

| SMILES | inhibition [1] | inhibition [2] | inhibition [3] | inhibition [4] | inhibition [5] | inhibition [6] | inhibition [7] | inhibition [8] | inhibition [9] | inhibition [10] | inhibition [11] | inhibition [12] | inhibition [13] | inhibition [14] | inhibition [15] | inhibition [16] | inhibition [17] | inhibition [18] | inhibition [19] | inhibition [20] |
| --- | --- | --- | --- | --- | --- | --- | --- | --- | --- | --- | --- | --- | --- | --- | --- | --- | --- | --- | --- | --- |
| CCc1nn2ncccc2c1-c1ccnc(NC2CC2)n1 | 5.07% | 5.27% | 5.74% | 1.94% | 2% | 2.33% | 4.74% | 2.32% | 1.77% | 1.28% | 1.59% | 1.35% | 0.58% | 0.9% | 1.59% | -2.87% | -0.27% | 3.91% | 5.8% | 3.6% |
| CCOc1ccc2c(-c3ccnc(Nc4cccc(C(F)(F)F)c4)n3)cnn2n1 | 4.94% | 4.28% | 6.8% | -0.5% | 1.57% | 0.36% | 1.46% | 0.63% | 1% | 0.45% | 4.47% | 1.9% | 5.28% | 0.91% | 0.53% | -1.95% | -0.21% | 4.26% | 7.57% | 3.18% |
| Fc1ccc(-c2nn3ncccc3c2-c2ccnc(Nc3ccc4c(c3)OCCO4)n2)cc1 | 88% | 26.3% | 71.5% | 8.14% | 3.49% | 7.04% | 18.3% | 2.61% | 1.61% | 1.51% | 0.31% | 3.02% | 2.04% | 0.34% | 1.88% | -0.15% | -1.41% | 30.6% | 75.5% | 60.7% |
| CC(=O)Nc1cccc(C#Cc2cncnc2Nc2ccc(OCc3cccc(F)c3)c(Cl)c2)c1 | 5.51% | 5.81% | 9.29% | 1.84% | 2.53% | 3.44% | 1.06% | 2.25% | 1.77% | 1.8% | 2.79% | 6.03% | 3.66% | 4.37% | 6.59% | 0.59% | 4.13% | 9.03% | 12.6% | 1.83% |
| c1ccc(-c2nc3n(c2-c2ccc4c(c2)OCO4)CCC3)nc1 | 2.79% | 2.86% | 0.81% | 9.41% | 8.89% | 4.57% | 3.26% | 0.08% | 1.11% | 0.42% | 0.24% | -2.35% | 4.78% | 1.27% | -1.02% | -0.19% | -0.04% | 3.58% | 11.7% | 1.86% |
| COc1ccc(-c2cc3c(N)ncnc3o2)cc1 | 3.42% | -0.32% | 7.05% | -3.63% | -0.91% | -0.41% | 2.44% | -2.87% | -2.2% | -0.48% | 0.68% | -0.12% | 7.71% | -0.86% | 3.1% | -0.88% | 0.39% | 0.19% | 2.97% | -0.07% |
| Cc1cccc(Nc2ncc(-c3ccccc3)o2)c1 | 8.62% | 4.6% | 10.2% | 4.44% | 1.6% | 3.27% | 2.89% | 2.57% | 1.2% | 2.38% | 3.08% | 2.19% | 0.42% | 2% | 2.63% | -0.81% | -0.44% | 4.96% | 21.3% | 38.5% |
| COc1cc(Nc2nccc(Nc3ccc4c(C)n[nH]c4c3)n2)cc(OC)c1OC | 85.4% | 31.2% | 67.7% | 28% | 76.8% | 13.1% | 64.7% | 1.88% | 3.74% | 2.37% | 7.07% | 17.8% | 66.5% | 35.6% | 72.5% | 1.48% | 27.8% | 74.9% | 72.5% | 77.3% |
| CC(=O)NCc1cccc(C#Cc2cncnc2Nc2ccc(OCc3cccc(F)c3)c(Cl)c2)c1 | 3.27% | 2.8% | 2.97% | 0.82% | 1.07% | 2.9% | 0.68% | -0.93% | -0.28% | 0.36% | 0.81% | 0.65% | 4.76% | -0.2% | -3% | -0.21% | 4.46% | 0.67% | 8.91% | -1.01% |
| NS(=O)(=O)c1ccc(N/N=C2\C(=O)Nc3ccc4ncccc4c32)cc1 | 30.1% | 13.6% | 73.5% | 1.63% | 13.7% | 5.75% | 27.8% | -0.5% | 1.85% | 2.75% | 18.5% | 2.63% | 17.3% | 1.52% | 22.4% | 14.2% | 67.7% | 61.6% | 88.6% | 63.8% |
| N#Cc1c(NC(=O)CN2CCOCC2)sc2c1CCCC2 | 8.48% | 2.96% | 8.43% | 4.81% | 5.33% | 13.2% | 8.64% | 3.54% | 3.5% | 1.1% | 3.52% | 2.38% | 9.38% | 2.3% | 3.35% | -0.09% | 1.28% | 4.13% | 6.56% | 6.21% |
| FC(F)(F)c1cccc(-c2nn3ncccc3c2-c2ccnc(Nc3ccc4c(c3)OCCO4)n2)c1 | 48.1% | 5.43% | 31.2% | -0.53% | 1.37% | -1.37% | 3.05% | 0.31% | 1.27% | 0.97% | 2.97% | -1.29% | -0.53% | 0.96% | 1.37% | -0.61% | 0.66% | 12.6% | 49.6% | 2.36% |
| CNC(=O)c1cncc(/C=C/c2ccccc2Cl)c1 | 6.88% | 1.18% | 11.3% | 6.84% | 5.76% | -1.75% | -1.65% | -0.5% | -1.16% | 1.6% | 2.43% | 1.61% | 10.6% | 0.26% | 1.2% | 1.51% | 2.32% | 0.94% | 8.36% | 0.25% |
